Laboratory results: PubChem BioAssay AID624418 (National Center for Advancing Translational Sciences (NCATS), 2012)
The whole screen tested about 410,000 compounds, of which about 530 (0.13%) were called active. Another 5% or so got no clear call; they are omitted. What follows is part of a selection rich in actives, with near analogues and random picks from the rest. A number with no mark means an inactive call. Calls follow the shape of the dose curve; as a rule, active = well fitted inhibition curve with a large enough effect; inconclusive = small, poorly fitted or top-dose-only effect, or another doubt; inactive = no such curve, though single readings can be large or run the other way.

experiment: qHTS of GLP-1 Receptor Inverse Agonists: Cytotox Screen; conditions: HEK293 cAMP-luciferase reporter cells, luminescence, 24 h; series mostly up to 38.3 µM; activity change, negative = inhibition: at the top concentration;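 also: loss of luciferase light is scored as toxicity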
Description: The overall goal of this project was to develop a novel assay for discovering small molecule ligands for class B1 G protein-coupled receptors (GPCRs). Very few agonists (or inverse agonists) with generally weak activity for this entire group of physiologically important receptors are known to date. To establish proof-of-principle that this critical bottleneck can be overcome with a suitable screening approach, our studies focused on the class B1 receptor for glucagon-like peptide-1 (GLP-1R), a potential therapeutic target for diabetes and neurodegenerative disease.
The assay was developed using a cell-based functional readout. Toward this goal, stably transfected HEK293 cell clones were established that co-express (i) a cAMP-responsive luciferase reporter gene, and (ii) constitutively active GLP-1R that upon ligand interaction inhibit (inverse agonists) the luciferase activity. In addition, two control cell lines were developed: (i) one that express only the cAMP-responsive reporter gene to enable initial exclusion of GLP-1R independent effects of candidate probes; and (ii) one with the reported gene cloned with another constitutively active orphan receptor GPR119 to enable exclusion of GLP-1R independent inhibitor effects of candidate inverse agonists.
To that end, this assay was optimized for 1536-well format and screened against the MLSMR. Then the same collection was run in this cytotoxicity assay where inhibition was the undesired outcome.
NIH Molecular Libraries Probe Production Network [MLPCN]
NIH Chemical Genomics Center [NCGC]
PI Name: Martin Beinborn, Tufts Medical Center
Six ul of cell suspension (200 cells/uL in DMEM + 10% Nu serum + 1% pen-strep) is dispensed in a white solid 1536-well plate. The plates are incubated for 12 hours at 37 deg C at 5% CO2 followed by addition of 23 nL compounds. After 24 hr incubation at 37 deg C and 5% CO2, 3 uL of luciferase assay detection reagent is added. A luminescence read is obtained on the PerkinElmer Viewlux after 12 min incubation at room temperature.
% is scaled to controls: 0 for no effect and ±100 for the full control effect; potency is read from the fitted curve at half-maximal effect.

SMILES | activity change, negative = inhibition | Potency
Cc1ccc(-n2c(SCC(=O)Nc3cccc(F)c3)nc3c(oc4ccccc43)c2=O)cc1C | -5.23% | –
COc1ccc(-c2cc(C(F)(F)F)n3nc(-c4ccccc4)cc3n2)cc1OC | 5.25% | –
Cc1ccc2nc(CNC(=O)c3ccccc3)[nH]c2c1 | 0.115% | –
COc1ccc(NC(=O)N2CCCn3nc(C)cc32)cc1OC | 1.04% | –
Cc1nc(SCCOc2ccc(Cl)cc2)[nH]c(=O)c1Cc1ccccc1 | -0.041% | –
COC(=O)c1sccc1S(=O)(=O)N(CC(=O)Nc1ccc(C)c(F)c1)c1ccc(C)c(C)c1 | 11% | –
CCOCCCNC(=O)c1c(NC(=O)Cc2coc3c(C)c(C)ccc23)sc2c1CCC2 | 23.9% | –
Cc1cccc(C(=O)Nc2ccc(S(=O)(=O)N3CCCCC3c3cccnc3)cc2)c1 (configuration not stated) | -3.52% | –
C/C(=N\NC(=O)c1ccc(C)cc1)C1C(=O)c2ccccc2C1=O | – | 4.47 µM (active)
COc1ccc(C2CC(=O)Nc3c2c(=O)nc2c(C)cccn32)cc1OC (configuration not stated) | -5.18% | –
COc1ccc(C(=O)COC(=O)CCCC(=O)Nc2cc(C(F)(F)F)ccc2Cl)cc1 | 4.62% | –
CCCCC(CC)CNC(=O)C1CCN(S(=O)(=O)c2cccc3nsnc23)CC1 (configuration not stated) | 3.7% | –
CCC(Sc1nc2n[nH]c(C)c2c(=N)n1-c1ccccc1Cl)C(=O)N(CC)CC (configuration not stated) | -2.5% | –
CCN(CC(=O)NC(=O)NCc1ccccc1)Cc1nc2ccccc2c(=O)[nH]1 | – | 6.31 µM (active)
CSc1ccccc1-c1nnc(NC(=O)c2ccc3c(c2)OCCO3)o1 | 2.88% | –
Cc1c(CNC2CCCCC2)c(C(=O)O)c(C)n1Cc1cccc(Cl)c1 | 3.57% | –
O=C(c1ccc2c(c1)N(Cc1ccccc1)C(=O)c1ccccc1S2(=O)=O)N1CCCC1 | -15.1% | –
Cc1ccc(-n2ncc(C(=O)N(C)Cc3ccccc3)c2-n2cccc2)cc1 | 6.28% | –
COc1ccccc1NC(=O)CN1C(=O)c2ccccc2Sc2ccc(C(=O)N3CCCC3)cc21 | 2.54% | –
COc1ccc(-c2cc(-c3nc(-c4cc(OC)c(OC)c(OC)c4)no3)[nH]n2)c(OC)c1 | -21.5% | –
O=c1c2ccccc2n(Cc2cccc(Cl)c2)c(=O)n1Cc1ccccc1 | 0% | –

SMILES | activity change, negative = inhibition | Potency
COc1cc(/C=C2/SC(=S)N(Cc3ccccc3)C2=O)cc(OC)c1O | – | 10 µM (active)
CCc1ccc(NC(=O)Cn2c(=O)n(CCC(=O)NCc3ccc4c(c3)OCO4)c(=O)c3ccccc32)cc1 | 1.24% | –
O=C(CCOc1ccccc1)N(Cc1cccnc1)c1nc2ccc(Cl)cc2s1 | 18.2% | –
CN(CC(=O)NCCN1CCOCC1)S(=O)(=O)c1ccc(F)cc1 | -3.23% | –
Cc1ccc2nc(COc3cccc(NC(=O)c4ccccc4Cl)c3)cc(=O)n2c1 | -3.99% | –
O=C(Nc1cccc(Cl)c1)c1csnn1 | 0.685% | –
CCCCCn1c(=O)[nH]c2cc(C(=O)Nc3cc(C)cc(C)c3)ccc2c1=O | -1.84% | –
CC1CCCCN1CC(=O)N1CCCc2c1c(=O)oc1ccc(OCc3ccccc3)cc21 (configuration not stated) | 25.7% | –
CC(=O)OC1=C(C(C)=O)N(Cc2ccccc2)S(=O)(=O)c2ccccc21 | -4.82% | –
CCOc1ccc(S(=O)(=O)c2cn(Cc3ccc(OC)cc3)c3ccc(F)cc3c2=O)cc1 | 6.07% | –
CN(Cc1ccccc1)C(=O)CCS(=O)(=O)c1cc(Br)cc2c1N(C(=O)C1CC1)CC2 | 0% | –
COc1ccc(NC(=O)Cn2c(=O)n(CCC(C)C)c(=O)c3cccnc32)cc1Cl | -15.9% | –
COc1ccc(-c2noc(CSc3nc4ccc(C)cc4[nH]3)n2)cc1 | 3.26% | –
COc1cc(C2c3c(oc4ccccc4c3=O)C(=O)N2c2nc(C)c(C)s2)ccc1O (configuration not stated) | 0% | –
COc1ccc(OC)c(NC(=O)C2CCCN(S(=O)(=O)c3ccc4c(c3)CCCC(=O)N4)C2)c1 (configuration not stated) | -1.5% | –
CCOC(=O)c1ccc(NC(=O)c2ncn(-c3ccccc3)n2)cc1 | 1.46% | –
CN(Cc1ccccc1)C(=O)c1cn(C)c2ccc(S(=O)(=O)N3CCCCC3)cc2c1=O | 0% | –
Cc1c(C(=O)NCCN2CCOCC2)sc2nc(-c3ccc(F)cc3)cn12 | 7.28% | –
O=C(CCl)Nc1cccc(CP(=O)(c2ccccc2)c2ccccc2)c1 | – | 3.16 µM (active)
Cc1cc(NC(=O)CC(C)C)cc(-c2nc3ncccc3o2)c1O | -2.54% | –
CCOc1ccc(NC(=O)CN(Cc2ccccc2)S(=O)(=O)c2ccc(Cl)cc2)cc1 | 5.24% | –

SMILES | activity change, negative = inhibition | Potency
Cc1ccc(Cl)cc1NC(=O)/C(C#N)=C\c1cn(Cc2ccc(F)cc2)c2ccccc12 | 14.9% | –
CCOc1ccccc1NC(=O)C1CCCN(S(=O)(=O)c2cn(C)cn2)C1 (configuration not stated) | -5.32% | –
CCOC(=O)c1c(NC(=O)/C=C/c2ccc(OC)cc2)sc2c1CCC(C)C2 (configuration not stated) | 1.21% | –
CC/C(=N\NC(=S)NC(C)C)c1ccc(OC(F)F)cc1 | – | 4.47 µM (active)
COC(=O)CN1C(=O)CSc2ccc(S(=O)(=O)Nc3cc(C)ccc3C)cc21 | 0.545% | –
CCc1ccccc1NC(=O)CSc1nnc(-c2ccccc2)c(-c2ccccc2)n1 | 2.66% | –
CCc1nc2nc(C)cc(Nc3ccc(F)c(Cl)c3)n2n1 | 17.1% | –
O=C(c1ccc(Cl)cc1)n1nc(-c2cccnc2)nc1NCc1ccc(F)cc1 | 0.033% | –
CC(C)N(Cc1ccccc1)C(=S)Nc1ccc(OC(F)F)cc1 | -0.269% | –
O=C(Nc1ccc(Oc2ccccc2)cc1)C1CCN(S(=O)(=O)c2ccc(Cl)cc2)CC1 | -15.9% | –
CCOc1ccc(NC(=O)Cn2c(=O)n(CCCC(=O)NCc3ccc4c(c3)OCO4)c(=O)c3ccccc32)cc1 | -8.13% | –
CCOC(=O)C1=CCC2C(=O)N(Cc3ccccc3)C(=O)C12 (configuration not stated) | 0.313% | –
CCOc1ccc(NC(=O)CCc2c(C)nn(-c3ccc(N4CCCC4)nn3)c2C)cc1 | 2.64% | –
Cc1ccccc1CN1CCC(CNC(=O)c2cc3ccc4cccnc4c3[nH]2)CC1 | -26.7% | –
O=C(Cn1ncc2c3ccccc3n(Cc3ccccc3)c2c1=O)NC1CCCCCC1 | 1.54% | –
COc1c(Cl)cc(Cl)cc1C(=O)Nc1cccc2cccnc12 | 1.03% | –
COc1ccc(C)cc1N(CC(=O)N1CCC(C)CC1)S(=O)(=O)c1ccc(C)cc1 | -24.2% | –
COc1ccccc1CNc1nc2ccc(Cl)cc2n2cnnc12 | -12% | –
CC(=O)Nc1ccc(NC(=O)CSc2nnc3c4cc(Br)ccc4n(C)c3n2)cc1 | 6.5% | –
CCCCCc1c(-c2ccc(OC)c(OC)c2)ncn1CCc1ccccc1OC | -9.3% | –
